Inconclusive results are not listed. Entries that show only a call come without a potency. The source holds several records for some structures; these can differ, active in one and inactive in another. Active and inactive are the calls of the source. Unless noted, calls come from the whole dose curve; as a rule, active = well fitted curve in the direction sought with a large enough effect; inconclusive = small, poorly fitted or top-dose-only effect, or another doubt; inactive = no such curve, though single readings can be large; an effect the other way counts as inactive or inconclusive.
Target: Rap guanine nucleotide exchange factor 4 (Homo sapiens) (UniProt Q8WZA2)
Sequence (Q8WZA2 whole entry, looked up): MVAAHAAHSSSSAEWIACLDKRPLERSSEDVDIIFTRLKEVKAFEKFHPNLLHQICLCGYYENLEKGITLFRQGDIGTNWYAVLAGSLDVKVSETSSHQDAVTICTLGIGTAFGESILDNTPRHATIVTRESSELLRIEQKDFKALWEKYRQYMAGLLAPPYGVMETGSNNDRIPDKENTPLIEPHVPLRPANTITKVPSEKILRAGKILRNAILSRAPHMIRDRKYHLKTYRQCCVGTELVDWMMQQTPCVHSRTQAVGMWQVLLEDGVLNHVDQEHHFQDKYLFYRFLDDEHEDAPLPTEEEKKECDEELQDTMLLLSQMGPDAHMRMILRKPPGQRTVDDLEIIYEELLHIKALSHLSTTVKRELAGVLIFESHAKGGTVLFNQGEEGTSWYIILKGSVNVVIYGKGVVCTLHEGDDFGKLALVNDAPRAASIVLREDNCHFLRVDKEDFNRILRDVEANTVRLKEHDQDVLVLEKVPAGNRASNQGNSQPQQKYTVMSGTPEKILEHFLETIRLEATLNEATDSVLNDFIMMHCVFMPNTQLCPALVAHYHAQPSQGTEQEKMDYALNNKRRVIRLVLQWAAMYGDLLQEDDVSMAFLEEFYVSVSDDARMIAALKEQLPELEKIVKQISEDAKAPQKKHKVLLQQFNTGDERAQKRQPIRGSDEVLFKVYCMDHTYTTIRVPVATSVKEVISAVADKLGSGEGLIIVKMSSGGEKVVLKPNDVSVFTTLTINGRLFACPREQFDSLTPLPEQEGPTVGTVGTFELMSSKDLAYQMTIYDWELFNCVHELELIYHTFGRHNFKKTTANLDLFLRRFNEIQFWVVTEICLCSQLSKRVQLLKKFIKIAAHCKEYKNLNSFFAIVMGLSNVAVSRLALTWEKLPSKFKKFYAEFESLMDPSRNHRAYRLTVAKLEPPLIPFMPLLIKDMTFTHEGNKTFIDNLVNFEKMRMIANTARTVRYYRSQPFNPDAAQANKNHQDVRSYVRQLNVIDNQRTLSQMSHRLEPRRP
Test: Confirmatory qHTS for antagonist of cAMP-regulated guanine nucleotide exchange factor 4 (EPAC2) (AID 1645885); note: nearly all actives have a fitted effect of over 25% in size; note: potency is the fitted concentration of half-maximal effect
Conditions: EPAC2 Rap1B-BODIPY-GDP exchange fluorescence, biochemical; series mostly up to 114 µM

Row | Compound | Potency | activity change, negative = inhibition
1 | C/C=C(/C(=C/C)c1ccc(O)cc1)c1ccc(O)cc1 | 22.1 µM (active) | -2.47% [at 12.7 µM] (inactive)
2 | C[n+]1c2cc(N)ccc2cc2ccc(N)cc21 (tested in a mixture with another compound) | inactive | –
3 | CC(=O)Oc1ccc2c(c1)CC[C@@H]1[C@@H]2CC[C@]2(C)[C@@H](O)CC[C@@H]12 | inactive | –
4 | c1ccc(-c2ccc(C(c3ccccc3)n3ccnc3)cc2)cc1 (stereo not drawn) | 13.9 µM (active) and inactive | –
5 | COc1ccc(/C=C/C(=O)c2ccc(OC)cc2OC)cc1 | 15.6 µM (active) and inactive | –
6 | COc1cccc2c1C(=O)c1c(O)c3c(c(O)c1C2=O)C[C@@](O)(C(C)=O)C[C@@H]3O[C@H]1C[C@H](N)[C@H](O)[C@H](C)O1 | inactive | –
7 | CC1=C(C(=O)OC(C)C)C(c2cccc([N+](=O)[O-])c2)C(C(=O)OC2CN(C(c3ccccc3)c3ccccc3)C2)=C(N)N1 (stereo not drawn) | inactive | –

Target: Rap guanine nucleotide exchange factor 3 (Homo sapiens) (UniProt O95398)
Sequence (O95398 whole entry, looked up): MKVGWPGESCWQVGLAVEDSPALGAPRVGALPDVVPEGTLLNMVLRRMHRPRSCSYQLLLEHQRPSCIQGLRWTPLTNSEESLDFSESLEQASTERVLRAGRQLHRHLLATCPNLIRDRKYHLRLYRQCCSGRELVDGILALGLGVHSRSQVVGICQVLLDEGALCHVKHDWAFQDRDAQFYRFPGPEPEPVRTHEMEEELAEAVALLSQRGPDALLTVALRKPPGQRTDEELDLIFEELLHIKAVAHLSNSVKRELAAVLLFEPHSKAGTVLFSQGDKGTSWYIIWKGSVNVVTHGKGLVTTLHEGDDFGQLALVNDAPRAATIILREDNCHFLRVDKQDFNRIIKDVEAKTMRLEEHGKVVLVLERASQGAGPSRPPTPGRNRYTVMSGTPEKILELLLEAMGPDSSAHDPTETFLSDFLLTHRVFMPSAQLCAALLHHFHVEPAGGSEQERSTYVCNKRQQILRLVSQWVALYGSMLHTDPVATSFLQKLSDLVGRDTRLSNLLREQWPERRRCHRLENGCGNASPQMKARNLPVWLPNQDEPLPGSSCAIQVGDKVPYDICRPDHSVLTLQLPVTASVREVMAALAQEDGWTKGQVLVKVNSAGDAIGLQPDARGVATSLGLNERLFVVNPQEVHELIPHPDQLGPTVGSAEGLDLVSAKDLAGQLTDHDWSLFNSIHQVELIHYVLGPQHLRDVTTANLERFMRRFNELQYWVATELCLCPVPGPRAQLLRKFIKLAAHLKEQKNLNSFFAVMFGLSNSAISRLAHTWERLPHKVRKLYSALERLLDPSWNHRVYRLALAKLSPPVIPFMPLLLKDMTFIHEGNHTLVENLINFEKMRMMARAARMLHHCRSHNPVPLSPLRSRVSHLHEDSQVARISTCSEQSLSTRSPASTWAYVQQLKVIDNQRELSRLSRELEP
Test: Counterscreen qHTS for antagonist of cAMP-regulated guanine nucleotide exchange factor 3 (EPAC1) (AID 1645888);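 note: fluorescence loss as bound BODIPY-GDP is released from Rap1B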
Conditions: Rap1B-BODIPY-GDP nucleotide exchange, fluorescence; series mostly up to 154 µM
Source text: Assay Provider (PI): Xiaodong Cheng Ph.D. The University of Texas Medical Branch, […], TX MLPCN Grant: NS066510 In multi-cellular eukaryotic organisms, the effects of cAMP are transduced by two ubiquitously-expressed intracellular cAMP receptors, the classic protein kinase A/cAMP-dependent protein kinase (PKA/cAPK) and the more recently discovered exchange protein directly activated by cAMP/cAMP-regulated guanine nucleotide exchange factor (EPAC/cAMP-GEF). Both PKA and EPAC are ubiquitously expressed in all tissues, and an increase in intracellular cAMP levels will lead to the activation of both PKA and EPAC. Therefore, careful dissections of the individual role and relative contribution of EPAC and PKA within the overall cAMP signaling in various model systems are critical for further elucidating the mechanism of cAMP signaling. To date no EPAC-specific antagonists and agonist, as well as isoform-specific agonists have been reported, and developing EPAC-specific pharmacological probes to determine the physiological functions that EPAC play in the overall cAMP-mediated signaling remains a major challenge within the research field. Furthermore, identified regulators of EPAC may lead to new mechanism-based therapeutic strategies specifically targeting the EPAC / cAMP-signaling components as EPAC has been implicated to play important roles in major human pathological conditions such as diabetes, heart disease, and cancer. This qHTS will be used to screen the Molecular Libraries Small Molecule Repository (MLSMR) as a concentration-titration series using the NCGC unique quantitative screening (qHTS) platform to find activators for EPAC1. In addition, this assay will also be used as a counterscreen for the EPAC2 qHTS. This fluorescent based assay is developed and validated for EPAC1 that measures exchange using EPAC effector Rap1 complex with BODIPY-GDP, a GDP analog with a tethered fluorophores. Activators are identified by monitoring the change in fluorescence signal as the exchanged free BODIPY-GDP has a reduced fluorescence compared to Rap1-bound BODIPY-GDP. Increase in signal (activation) is the desired outcome for the EPAC1 agonist while no activity in this assay is desired for the EPAC2 agonist counterscreen. Reference: [1] de Rooij, J., Zwartkruis, F. J., Verheijen, M. H., Cool, R. H., Nijman, S. M., Wittinghofer, A., and Bos, J.L. (1998) Nature 396, 474-477. Kawasaki, H., Springett, G. M., Mochizuki, N., Toki, S., Nakaya, M., Matsuda, M., Housman, D. E., and Graybiel, A. M. (1998) Science 282, 2275-2279.
EPAC1 Counterscreen PROTOCOL TABLE SEQUENCE No. (e.g., 1, 2, 3, etc.); […] (e.g., Cells, Incubation, Reagent, etc.); VALUE and DESCRIPTION. 1. Reagent. 3 uL. [1x] 250 nM Rap1B-BODIPY-GDP, and 50 uM GDP. 2a. Compound. 23 nL. Control 6,572 uM cAMP (working concentration). 2b, 2c. Compound. 23 nL. Control activator and inhibitor; 234 - 30,000 uM cAMP and 16.4 - 10,000 uM. 2d. Compound. 46 nL. MLSMR follow-up library; 0.64 - 10,000 uM. 3. Time. 15 sec, 1000rpm. Centrifuge. 4. Time. 5 min. Incubation at room temperature. 5. Detector. Fluorescence. (Read 1), Ex/Em = 480 nm / 540 nm. 6. Time. 30 min. Incubation at room temperature. 7. Detector. Fluorescence. (Read 2), Ex/Em = 480 nm/ 540 nm. 8. Reagent. 1uL. Dispense either [4x] 10 uM cAMP or buffer. 9. Time. 15 sec, 1000 rpm. Centrifuge. 10. Time. 5 min. Incubation at room temperature. 11. Detector. Fluorescence. (Read 3), Ex/Em = 480 nm / 540 nm. 12. Time. 30 min. Incubation at room temperature. 13. Detector. Fluorescence. (Read 4), Ex/Em = 480 nm / 540 nm. […]

Row | Compound | activity change, negative = inhibition | outcome
8 | C/C=C(/C(=C/C)c1ccc(O)cc1)c1ccc(O)cc1 | -9.27% [at 30.8 µM] (inactive) | –
9 | O=C(Nc1ccc(Oc2ccc(Cl)cc2)c(Cl)c1)c1cc(I)cc(I)c1O | – | inactive
10 | c1ccc(-c2ccc(C(c3ccccc3)n3ccnc3)cc2)cc1 (stereo not drawn) | – | inactive
11 | COc1ccc(/C=C/C(=O)c2ccc(OC)cc2OC)cc1 | – | inactive
12 | COc1cccc2c1C(=O)c1c(O)c3c(c(O)c1C2=O)C[C@@](O)(C(C)=O)C[C@@H]3O[C@H]1C[C@H](N)[C@H](O)[C@H](C)O1 | 47.7% [at 30.8 µM] (inactive) | –

Target: Rap guanine nucleotide exchange factor 3 (Homo sapiens) (UniProt O95398)
Test: Counterscreen qHTS for agonist of cAMP-regulated guanine nucleotide exchange factor 3 (EPAC1) (AID 1645889); note: nearly all actives have a fitted effect of over 40% in size; note: potency is the fitted concentration of half-maximal effect
Conditions: EPAC1 Rap1B-BODIPY-GDP exchange, fluorescence; series mostly up to 154 µM
Outline: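 Rap1B-BODIPY-GDP 250 nM + GDP 50 uM; cpds 7-pt, final 9.74 nM–152 uM (activator mode) or from 7.32 nM upwards (inhibitor mode); RT; FI 480/540 nm at 5 and 30 min, then ± cAMP, reread.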

Row | Compound | Potency
13 | c1ccc(-c2ccc(C(c3ccccc3)n3ccnc3)cc2)cc1 (stereo not drawn) | inactive
14 | COc1ccc(/C=C/C(=O)c2ccc(OC)cc2OC)cc1 | inactive
15 | COc1cccc2c1C(=O)c1c(O)c3c(c(O)c1C2=O)C[C@@](O)(C(C)=O)C[C@@H]3O[C@H]1C[C@H](N)[C@H](O)[C@H](C)O1 | 14.1 µM (active)

Test system: not listed separately
Test: NCATS anti-infectives library activity on HEK293 viability as a counter-qHTS vs the C. elegans viability qHTS (AID 1745854); note: potency is the fitted concentration of half-maximal effect
Conditions: HEK293 viability counter-screen; series mostly up to 41.8 µM
Outline: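 CellTiter-Glo luminescence, read on a CCD imager, scored viability of HEK293 cells after 24 hr compound exposure at 37C. Library tested in several concentrations, 1:5 steps, up to 41.7 uM; digitonin served as control.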

Row | Compound | Potency | activity change, negative = cytotoxicity
16 | CC[C@@H](CO)NCCN[C@@H](CC)CO | inactive | –
17 | CCCCCCCCCCCCCCCCOP(=O)([O-])OCC[N+](C)(C)C | – | -18.3% [at 8.35 µM] (inactive)
18 | CCCCC1=NC2(CCCC2)C(=O)N1Cc1ccc(-c2ccccc2-c2nn[nH]n2)cc1 | inactive | –
19 | CC(C)(C)NC(=O)[C@@H]1CN(Cc2cccnc2)CCN1C[C@@H](O)C[C@@H](Cc1ccccc1)C(=O)N[C@H]1c2ccccc2C[C@H]1O | inactive | –
20 | NCCC(O)(P(=O)(O)O)P(=O)(O)O | inactive | –
21 | CCCCc1nc(Cl)c(CO)n1Cc1ccc(-c2ccccc2-c2nn[nH]n2)cc1 | inactive | –
22 | COc1cccc2c1C(=O)c1c(O)c3c(c(O)c1C2=O)C[C@@](O)(C(C)=O)C[C@@H]3O[C@H]1C[C@H](N)[C@H](O)[C@H](C)O1 | 5.62 µM (active) | –
23 | CC1(C)O[C@@H]2[C@@H](CO[C@@]3(COS(N)(=O)=O)OC(C)(C)O[C@@H]23)O1 | inactive | –
24 | CC(O)(P(=O)(O)O)P(=O)(O)O | – | 0.883% [at 8.35 µM] (inactive)
25 | C=C1C(=C/C=C2\CCC[C@]3(C)[C@@H]([C@H](C)/C=C/[C@@H](O)C4CC4)CC[C@@H]23)C[C@@H](O)C[C@@H]1O | inactive | –
26 | O=c1ccc2ccccc2o1 | inactive | –
27 | NCCCC[C@H](N[C@@H](CCc1ccccc1)C(=O)O)C(=O)N1CCC[C@H]1C(=O)O | – | -8.63% [at 8.35 µM] (inactive)

Test system: not listed separately
Test: NCATS anti-infectives library activity on the primary C. elegans qHTS viability assay (AID 1745855; calls by dose curve; note: potency is the fitted concentration of half-maximal effect)
Conditions: C. elegans worm area imaging, day 7; series mostly up to 83.3 µM
Outline: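 Titration-based screen in worms: eggs hatched overnight in M9, L1 larvae fed TOP10 capsules in S medium with compound, incubated 21 °C for 7 days; fluorescent objects gated by size and intensity at days 0, 3 and 7.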

Row | Compound | outcome | Potency
28 | CCCCCCCCCCCCCCCCOP(=O)([O-])OCC[N+](C)(C)C | inactive [at 8.33 µM] | –
29 | COc1cccc2c1C(=O)c1c(O)c3c(c(O)c1C2=O)C[C@@](O)(C(C)=O)C[C@@H]3O[C@H]1C[C@H](N)[C@H](O)[C@H](C)O1 | – | 5.78 µM (active)
30 | CC1(C)O[C@@H]2[C@@H](CO[C@@]3(COS(N)(=O)=O)OC(C)(C)O[C@@H]23)O1 | – | inactive
31 | NC(=NCCCCCCN=C(N)/N=C(\N)Nc1ccc(Cl)cc1)/N=C(\N)Nc1ccc(Cl)cc1 | – | 11.5 µM (active)
32 | O=c1ccc2ccccc2o1 | – | inactive

Reference: PubChem BioAssay (NCATS)
